uPA generation = cell surface uPA generation inhibition; cell surface uPA generation assay, qHTS; Potency, µM (doses to about 38.3 µM), for the others: top-dose activity change, negative = inhibition, actives largely listed as inhibitors; hit rate 0.31% among 330,000; AID 540303; active = well fitted inhibition curve with a large enough effect; inconclusive = small, poorly fitted or top-dose-only effect; inactive = no such curve, though single readings can be large or run the other way; tested in mouse RAW 264.7 cells; note: potency is the fitted concentration of half-maximal effect; % is set by controls: 0 for no effect and ±100 for the full control effect; nearly all actives have a fitted effect of over 55% in size
D3 antag = antagonists of human D3 dopamine receptor; D3R cells, DiscoveRx beta-arrestin luminescence, antagonist mode; stronger effect = lower value; P35462; hit rate 2.5% among 360,000; max response, negative = inhibition, %; in the data active = max response below about -50%; inconclusive = no clear call, values can overlap the other calls; note: % is set by controls: 0 for no effect and ±100 for the full control effect
Target sequence (P35462 whole entry, looked up): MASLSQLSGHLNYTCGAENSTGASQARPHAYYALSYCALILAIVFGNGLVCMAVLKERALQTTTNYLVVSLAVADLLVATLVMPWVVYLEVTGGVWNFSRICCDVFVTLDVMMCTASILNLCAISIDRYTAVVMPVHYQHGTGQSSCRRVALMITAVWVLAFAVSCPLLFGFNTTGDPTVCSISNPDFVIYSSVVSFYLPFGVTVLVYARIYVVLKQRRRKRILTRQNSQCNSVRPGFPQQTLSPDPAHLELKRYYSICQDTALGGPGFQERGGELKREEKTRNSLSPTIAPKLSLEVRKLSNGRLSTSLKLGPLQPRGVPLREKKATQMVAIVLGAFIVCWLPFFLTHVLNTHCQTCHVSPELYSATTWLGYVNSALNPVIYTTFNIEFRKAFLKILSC
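Cells plated overnight at 1500 cells/well, then exposed to library compounds with dopamine controls for 90 minutes at 37 degrees C. DiscoveRx reagent added for 30–60 minutes at room temperature; luminescence read, quantitative HTS format.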
RGS4 inh = blocks human RGS4-accelerated GTP hydrolysis | P49798 | Transcreener GDP fluorescence polarization, RGS4-accelerated GTP hydrolysis | Potency, µM (highest dose often 114 µM), for inactives: top-dose activity change, negative = inhibition, usual class: inhibitors | hit rate 0.039% among 390,000; active = well fitted inhibition curve with a large enough effect; inconclusive = small, poorly fitted or top-dose-only effect; inactive = no such curve, though single readings can be large or run the other way; note: potency is the fitted concentration of half-maximal effect; % is set by controls: 0 for no effect and ±100 for the full control effect; nearly all actives have a fitted effect of over 75% in size
Target sequence (P49798 whole entry, looked up): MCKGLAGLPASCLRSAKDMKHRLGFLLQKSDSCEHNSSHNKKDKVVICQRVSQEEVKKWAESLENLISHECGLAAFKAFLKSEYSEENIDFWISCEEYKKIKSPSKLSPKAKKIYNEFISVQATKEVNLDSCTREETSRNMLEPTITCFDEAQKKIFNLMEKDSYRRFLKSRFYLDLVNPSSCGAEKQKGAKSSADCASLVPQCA
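MLSMR compounds (23 nl, pin-transferred) preincubated 10 min at room temperature with a 500nM (2x) first reagent, then RGS4 at 900nM (2x) plus Transcreener GDP mix added; fluorescence polarization (620/688 nm) read before and after 90 min at 30 °C.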
DRD3 agonist = agonists of human D3 dopamine receptor. P35462. D3R DiscoveRx beta-arrestin cells, luminescence, 90 min. max activation, %. hit rate 0.58% among 410,000. AID 652048; in the data active = max activation above about 30%; note: 0% is about no effect
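Agonist mode: compounds and dopamine controls were applied to plated cells for 90 min at 37 degrees C after an overnight attachment at 1500 cells/well. Luminescent read-out followed 30 - 60 minutes at room temperature with DiscoveRx detection reagent.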
Starred values were filed as active, the others as inactive; u = inconclusive; x = not tested or not shown; ! = not active in a repeat; [ ] = dose if it differs, or a comment. A selection: hits, their analogues and other compounds. The true share with any hit is near 3.1%.

SMILES | uPA generation | D3 antag | RGS4 inh | DRD3 agonist
COc1ccnc(CSC(N)=Nc2ccc(F)cc2)c1 | 0.7% | -71.3* | -42.2% | -4.9
N#Cc1ccc(COC(=O)C2CCC(=O)N2)cc1 (configuration not stated) | -2.0% | -51.9* | 43.5% | -9.7
COC(=O)c1ccc(CN2CCCC(CO)(Cc3ccc(F)cc3F)C2)cc1 (configuration not stated) | 3.8% | -95.9* | 29.0% | -18.4
Cc1ccc(Cl)c(OCCN2CCc3ccccc3C2)c1 | 9.4% | -60.4* | 19.5% | 7.3
CC1(C)NC(=O)N(c2ccc([N+](=O)[O-])c(C(F)(F)F)c2)C1=O | 11.1% | 16.0 | -4.8%[56.9 µM] | 36.4*!
Cc1cccc(N2CCN(C(=O)c3ccncc3)CC2)c1C | -6.4% | 15.7 | 8.1% | 46.4*
COc1cc(OC)cc(-c2c(-c3cccs3)c3cc(-c4ccc(N(C)C)nc4)ccc3n2C)c1 | 7.2% | 0.0 | -16.9% | 46.7*
O=C(NCc1ccccc1)C(=O)NCC(c1ccco1)S(=O)(=O)c1ccccc1 (configuration not stated) | x | x | -4.8% | -8.8
COc1ccc(/C=N/NC(=O)C[n+]2ccccc2)c(OC)c1OC | -4.6% | -50.7* | -3.2% | -12.0
COc1ccccc1N1CCN(CCCOc2ccc(F)cc2)CC1 | -4.0% | -90.7* | 18.6% | -17.3
COC(=O)c1cc2oc3ccccc3c2n1Cc1c(C)cc(C)cc1C | x | x | 18.2% | -2.0
CC(C)Cn1c(N)c(C(=O)COC(=O)/C=C/c2ccccc2)c(=O)n(C)c1=O | -2.7% | 7.1 | 3.6% | 6.0
COc1ccc(-c2cc(=O)[nH]c(=S)[nH]2)cc1 | 1.1% | -50.2* | -27.3% | 6.0
CCC(=O)N1CCc2cc(Br)cc(S(=O)(=O)N3CCC(C(=O)Nc4ccccc4F)CC3)c21 | x | x | -12.0% | 1.2
CCn1cc(C(=O)N2CCN(c3ccccc3)CC2)c(=O)c2cc(S(=O)(=O)N3CCC(C)CC3)ccc21 | x | x | 12.8% | 1.1
O=[N+]([O-])c1ccc(N/N=C/c2sc(N3CCOCC3)nc2-c2ccccc2)c(S(=O)(=O)Nc2ccccc2Cl)c1 | -0.9% | -52.5* | -4.0% | -3.5
Cc1nnc(N2C(=O)C(O)=C(C(=O)c3ccco3)C2c2ccc(F)cc2)s1 (configuration not stated) | 4.4% | -13.4 | -27.6% | 3.2
O=c1[nH]c(-c2ccccn2)nc2ccccc12 | -16.3% | -74.1* | -42.3% | -8.9
CCOc1ccc(C(Nc2cccnc2)c2cc(Cl)c3cccnc3c2O)cc1 (configuration not stated) | -3.4% | -58.1* | -95.9% | 8.1
COc1ccc(N=C2SCC(=O)N2CCc2ccc(OC)c(OC)c2)cc1 | -6.8% | 21.3 | -2.8% | -6.0
CCCCN1CCC(CN2C(=O)C(=O)NC[C@@H]2Cc2ccccc2)CC1 | -11.7% | -19.5 | 4.2% | -25.0
CCOc1ccc(CNS(=O)(=O)c2ccc(-c3cc(C(F)(F)F)on3)s2)cc1 | x | x | -19.0% | 1.1
CC1CCN(CCCNC(=O)c2cc3sccc3n2C)CC1 | x | -85.8* | 12.5% | -32.0
O=C(Nc1ccc(-c2nc3cccnc3s2)cc1)C1CCCO1 (configuration not stated) | 2.51µM* | 5.7 | -7.1% | 3.9
c1ccc(N2CCN(c3ncnc4c3oc3ccccc34)CC2)cc1 | -0.3% | 90.1 | -19.6% | 35.8*
SMILES | uPA generation | D3 antag | RGS4 inh | DRD3 agonist
COC(=O)c1ccccc1NC(=O)CN1CCC(C(=O)c2ccc3c(c2)OCCO3)CC1 | x | 42.7 | 0.0% | 40.0*
CCCS(=O)(=O)NC(=O)C1(C)CCCN(C(=O)Cc2ccc3ccccc3c2)C1 (configuration not stated) | x | 19.4 | x | 8.1
CC1CCN(S(=O)(=O)c2ccc([N+](=O)[O-])cc2)CC1 | 2.5% | -2.5 | 6.6% | 0.0
O=C(CCSCc1ccccc1F)N1CCN(c2ccc(F)cc2)CC1 | x | x | -2.4% | 0.8
COc1cc(OC)cc(C(=O)N2CCN(C3CCN(Cc4ccccc4)CC3)CC2)c1 | 3.4% | -62.3* | -6.4% | -6.1
COC(=O)C1=C(C)NC(COC(N)=O)=C(C(=O)OC(C)C)C1c1cccc(Cl)c1Cl (configuration not stated) | x | x | x | 1.8
CN(CCNC(=O)CCCOc1cc(=O)n(C)c2ccccc12)Cc1ccccc1 | -11.8% | -92.5* | 10.8%[11.4 µM] | -15.7
O=S(=O)(Nc1nc(-c2sccc2Cl)cs1)c1cc(Cl)ccc1Cl | 4.7% | -85.8* | -22.0% | -10.6
COCc1nnc(NC(=O)c2ccc(S(=O)(=O)N3CCCc4ccccc43)cc2)o1 | -14.8% | 0.2 | -6.1% | -0.4
c1ccc(CNc2c(-c3cccc(SC4CCCCC4)c3)nc3ccccn23)cc1 | u | 89.9 | 4.5% | 43.1*
Oc1ccc(Oc2ccc3c(C(F)(F)F)cc(C(F)(F)F)nc3n2)cc1 | -0.8% | 85.3 | 3.5% | 44.0*
Cc1nc(N2CCOCC2)c2cc(-c3ccccc3)sc2n1 | 12.6% | -57.0* | -24.7% | -10.4
Cc1c(C(=O)N/N=C/c2ccc(N(C)C)cc2)[nH]c2ccc(Cl)cc12 | -12.5% | 58.0 | -12.0% | -10.2
c1ccc(-c2nc(N3CCOCC3)c3ccccc3n2)nc1 | -2.7% | -6.2 | -10.2% | 6.7
CCCOCc1ccc(O)c2ncccc12 | -16.0% | -71.3* | 20.2% | -11.9
COc1cc(Cl)c(C)cc1NC(=O)Cn1ncc2c1-c1cc(C)ccc1OC2 | x | x | 27.4% | 5.1
COCCN1C(=O)c2ccccc2C(C(=O)N2CCN(c3ccccn3)CC2)C1c1ccc(F)cc1 (configuration not stated) | -4.0% | -51.3* | -20.8% | -6.2
COc1ccc(CCNC(=O)Cn2ncc3c(C)n(Cc4ccccc4F)c(C)c3c2=O)cc1OC | x | x | u | -1.0
COc1ccccc1N1CCN(CCOc2c(OC)cccc2OC)CC1 | -5.0% | -68.0* | -13.1%[56.9 µM] | -8.3
COc1ccccc1OCC(O)COC(N)=O (configuration not stated) | 14.5% | 4.4 | 8.7% | -20.4
Cc1ccc2nc(-c3ccncc3)cc(-c3ccccc3)c2c1 | x | 24.4 | 20.3% | 56.6*
Cc1ccc(-c2oc3ncnc(N)c3c2-c2ccc(C)cc2)cc1 | x | 26.0 | 10.3% | 17.1
O=C(O[C@@H]1OC2COC(=O)c3cc(O)c(O)c(O)c3-c3c(cc(O)c(O)c3O)C(=O)O[C@@H]([C@H]1O)[C@@H]2O)c1cc(O)c(O)c(O)c1 | -16.3% | 17.2 | u | 32.1*

Screening data from PubChem BioAssay.
